Reference: the supplement of paper PMC10849652
The full data set covers some 7,900 targets. This sample favours those with a hit. About 0.6% of all pairs of compound and target were hits.

Tests used:
Assay in all cases: log2 fold change, soluble protein after heating vs DMSO (PISA); higher = thermal stabilisation; K562 cells, 10 uM, 30 min; active = over 0.2 and 3.5 SD of the protein, either way, in both replicates (recomputed)
[1] = compound: C#Cc1cccc(Nc2ncnc3cc(OCCOC)c(OCCOC)cc23)c1 [erlotinib]
How it was run: (§1)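 K562 cells (2×10^6 cells/mL) were treated with 10 μM compound for 30 min, and aliquots were heated for 3 min over 48°C-58°C. Pooled aliquots were extracted in PBS with 0.5% NP-40 at 4°C, and the supernatant after 21,000xg for 90 min was measured by TMTpro 16plex LC-MS/MS with channel sums equalised. Reported thermal stability, relative to control samples and from duplicates, is a log2 fold change.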

[2] = compound: C/C(=N\NC(=O)C1=CC(=CC=C1)S(=O)(=O)N2CCOCC2)/C3=C(C=CC(=C3)Cl)O
How it was run: as §1

[3] = compound: C1=CC(=C(C=C1Cl)C2=NC3=NC=CN=C3C(=N2)NC4=CC=NC=C4)F
How it was run: as §1

[4] = compound: C1=CC(=CC=C1C2=NC3=C(N2)C=C(C=C3)C(=O)N)OC4=CC=C(C=C4)Cl
How it was run: as §1

[5] = compound: C1=CC2=C(C=CC(=C2)/C=C\3/C(=O)NC(=NCC4=CC=CS4)S3)N=C1
How it was run: as §1

[6] = compound: C1=CC2=NC=CN=C2C=C1/C=C/3\C(=O)NC(=O)S3
How it was run: as §1

[7] = compound: C1=CC=C(C=C1)C2=NC(=C(N2)C3=CC=NC=C3)C4=CC(=C(C=C4)Cl)O
How it was run: as §1

[8] = compound: C1=CC=C2C(=C1)C3=NNC4=CC=CC(=C43)C2=O
How it was run: as §1

[9] = compound: C1CCN(C1)C(=O)NC2=CC=CC(=C2)NC3=NC=C(C(=N3)NCCC4=CN=CN4)Br
How it was run: as §1

[10] = compound: C1CN(CCC1(CC2=CC=C(C=C2)Cl)N)C3=NC=NC4=C3C=CN4
How it was run: as §1

[11] = compound: C1COCCN1CCN2C3=CC=CC=C3N=C2NC(=O)C4=CC(=CC=C4)[N+](=O)[O-] [IRAK-1-4 Inhibitor I]
How it was run: as §1

[12] = compound: C=CC(=O)N1CCC[C@@H](n2nc(-c3ccc(Oc4ccccc4)cc3)c3c(N)ncnc32)C1 [ibrutinib]
How it was run: as §1

[13] = compound: CC(=O)c1cnc2ccc(-c3cc(Cl)c(O)c(Cl)c3)nc2c1N[C@H]1CC[C@H](CN(C)C)CC1
How it was run: as §1

[14] = compound: CC(C)(C)Cn1c(N)nc2ccc(-c3[nH]c(C(C)(C)C)nc3-c3ccc(F)cc3)nc21 [ralimetinib]
How it was run: as §1

[15] = compound: CC(C)(O)CC(=O)NCCn1ccc2ncnc(Nc3ccc(Oc4cccc(C(F)(F)F)c4)c(Cl)c3)c21
How it was run: as §1

[16] = compound: CC(C)C1=C2N=C(C=C(N2N=C1)NCC3=CC=CC=C3)NCCCCCCN
How it was run: as §1

[17] = compound: CC(C)C[C@@H](C=O)NC(=O)[C@H](CC(C)C)NC(=O)[C@H](CC(C)C)NC(=O)OCc1ccccc1
How it was run: as §1

[18] = compound: CC(C)N(C[C@H]1O[C@@H](n2cnc3c(N)ncnc32)[C@H](O)[C@@H]1O)[C@H]1C[C@@H](CCc2nc3cc(C(C)(C)C)ccc3[nH]2)C1 [pinometostat]
How it was run: as §1

[19] = compound: CC1=C(C(CC(=O)N1)C2=CC=C(C=C2)C(F)(F)F)C(=O)NC3=C(C=C4C(=C3)C=NN4)F
How it was run: as §1

[20] = compound: CC1=C(C2=C(C=C1)C(=O)C3=CC=CC=C3N2CCCN)C
How it was run: as §1

Measured: log2 fold change

CDKN2AIP (UniProt Q9NXV6)
Chain of UniProt Q9NXV6 (Q9NXV6 whole entry, looked up): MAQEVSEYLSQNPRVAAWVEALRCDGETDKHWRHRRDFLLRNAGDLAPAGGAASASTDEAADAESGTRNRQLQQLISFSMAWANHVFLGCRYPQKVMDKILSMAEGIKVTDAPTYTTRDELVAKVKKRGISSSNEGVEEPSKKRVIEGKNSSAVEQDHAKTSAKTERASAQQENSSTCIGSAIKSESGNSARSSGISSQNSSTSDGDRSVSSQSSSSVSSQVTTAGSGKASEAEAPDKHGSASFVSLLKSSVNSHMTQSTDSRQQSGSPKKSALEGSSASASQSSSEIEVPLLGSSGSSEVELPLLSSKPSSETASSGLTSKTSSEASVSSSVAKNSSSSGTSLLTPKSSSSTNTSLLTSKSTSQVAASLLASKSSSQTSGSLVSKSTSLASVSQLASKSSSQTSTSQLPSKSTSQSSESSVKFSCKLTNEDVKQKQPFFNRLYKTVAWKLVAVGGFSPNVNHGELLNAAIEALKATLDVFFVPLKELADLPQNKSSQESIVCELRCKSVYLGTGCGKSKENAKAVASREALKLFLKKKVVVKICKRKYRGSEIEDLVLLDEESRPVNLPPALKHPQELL
inactive: [1] 0.017 | [2] -0.018 | [3] 0 | [4] 0.056 | [5] 0.018 | [6] 0.009 | [7] 0.036 | [8] 0.007 | [9] -0.006 | [10] -0.021 | [11] -0.057 | [12] 0.039 | [13] 0.062 | [14] 0.059 | [15] 0.01 | [16] 0.056 | [17] -0.04 | [18] 0.032 | [19] -0.056
active: [20] 0.241

CBS (UniProt P35520)
Chain of UniProt P35520 (P35520 whole entry, looked up): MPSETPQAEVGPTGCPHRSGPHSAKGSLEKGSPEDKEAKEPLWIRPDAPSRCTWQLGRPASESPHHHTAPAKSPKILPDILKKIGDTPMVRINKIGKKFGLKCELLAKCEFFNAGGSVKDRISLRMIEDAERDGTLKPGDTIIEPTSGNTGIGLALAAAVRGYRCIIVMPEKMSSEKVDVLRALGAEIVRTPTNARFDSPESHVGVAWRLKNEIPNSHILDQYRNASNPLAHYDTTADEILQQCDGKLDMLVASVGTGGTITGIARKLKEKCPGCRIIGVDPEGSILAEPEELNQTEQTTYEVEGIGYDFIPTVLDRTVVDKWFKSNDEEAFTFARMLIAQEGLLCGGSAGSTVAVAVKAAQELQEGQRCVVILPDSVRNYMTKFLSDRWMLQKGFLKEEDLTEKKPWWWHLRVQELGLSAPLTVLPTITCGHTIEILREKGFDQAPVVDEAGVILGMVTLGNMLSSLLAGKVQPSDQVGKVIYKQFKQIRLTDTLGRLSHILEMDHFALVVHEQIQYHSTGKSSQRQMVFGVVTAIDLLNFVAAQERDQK
inactive: [1] 0.014 | [2] -0.031 | [3] 0.039 | [4] -0.014 | [5] -0.026 | [6] 0.013 | [7] -0.03 | [8] 0.052 | [9] 0.025 | [10] 0.042 | [11] 0.044 | [12] -0.007 | [13] 0.008 | [14] -0.01 | [15] 0.027 | [16] 0.036 | [17] -0.013 | [18] -0.048 | [19] 0.034 | [20] 0.001

COX5A (UniProt P20674)
Chain of UniProt P20674 (P20674 whole entry, looked up): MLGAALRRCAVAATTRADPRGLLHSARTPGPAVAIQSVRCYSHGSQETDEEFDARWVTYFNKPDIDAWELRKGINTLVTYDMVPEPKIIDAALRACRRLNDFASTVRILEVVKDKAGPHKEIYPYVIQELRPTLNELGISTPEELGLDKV
inactive: [1] -0.005 | [2] -0.05 | [3] 0.104 | [4] 0.052 | [5] 0.045 | [6] 0.016 | [7] 0.183 | [8] 0.051 | [9] -0.026 | [10] -0.081 | [11] 0.041 | [12] 0.008 | [13] -0.09 | [14] -0.053 | [15] -0.103 | [16] 0.058 | [17] -0.069 | [18] -0.042 | [19] 0.041 | [20] 0.122

CSNK2A2 (UniProt P19784)
Chain of UniProt P19784 (P19784 whole entry, looked up): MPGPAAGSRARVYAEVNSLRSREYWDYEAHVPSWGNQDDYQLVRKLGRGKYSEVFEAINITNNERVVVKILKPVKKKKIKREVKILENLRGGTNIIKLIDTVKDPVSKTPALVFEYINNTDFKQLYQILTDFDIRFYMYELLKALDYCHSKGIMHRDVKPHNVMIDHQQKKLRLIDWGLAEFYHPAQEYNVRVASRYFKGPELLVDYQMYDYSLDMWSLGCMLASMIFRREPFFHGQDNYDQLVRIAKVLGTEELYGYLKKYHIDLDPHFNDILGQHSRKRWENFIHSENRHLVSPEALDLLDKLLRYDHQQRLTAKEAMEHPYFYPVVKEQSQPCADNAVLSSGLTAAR
inactive: [1] -0.053 | [2] -0.08 | [3] 0.046 | [4] -0.006 | [7] -0.038 | [8] 0.185 | [9] 0.034 | [10] -0.047 | [11] 0.033 | [12] 0.006 | [14] 0.001 | [15] -0.065 | [16] 0.026 | [17] -0.029 | [18] 0.149 | [19] 0.009
active: [5] 0.22 | [6] 0.591 | [13] 0.585 | [20] 0.235

CA1 (UniProt P00915)
Chain of UniProt P00915 (P00915 whole entry, looked up): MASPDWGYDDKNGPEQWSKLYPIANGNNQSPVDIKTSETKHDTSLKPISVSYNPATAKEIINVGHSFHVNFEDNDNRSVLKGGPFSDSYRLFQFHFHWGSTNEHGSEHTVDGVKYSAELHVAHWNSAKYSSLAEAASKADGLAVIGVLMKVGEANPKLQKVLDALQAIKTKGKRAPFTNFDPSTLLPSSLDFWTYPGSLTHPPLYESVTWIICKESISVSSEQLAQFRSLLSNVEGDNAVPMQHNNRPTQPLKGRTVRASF
inactive: [1] -0.025 | [2] 0.022 | [3] 0.03 | [4] 0.006 | [5] -0.079 | [6] 0.009 | [7] 0.064 | [8] 0.004 | [9] 0.018 | [10] 0.054 | [11] 0.068 | [12] -0.02 | [13] 0.003 | [14] 0.017 | [15] -0.031 | [16] 0.119 | [17] -0.011 | [18] -0.006 | [19] -0.019 | [20] -0.043

CRKL (UniProt P46109)
Chain of UniProt P46109 (P46109 whole entry, looked up): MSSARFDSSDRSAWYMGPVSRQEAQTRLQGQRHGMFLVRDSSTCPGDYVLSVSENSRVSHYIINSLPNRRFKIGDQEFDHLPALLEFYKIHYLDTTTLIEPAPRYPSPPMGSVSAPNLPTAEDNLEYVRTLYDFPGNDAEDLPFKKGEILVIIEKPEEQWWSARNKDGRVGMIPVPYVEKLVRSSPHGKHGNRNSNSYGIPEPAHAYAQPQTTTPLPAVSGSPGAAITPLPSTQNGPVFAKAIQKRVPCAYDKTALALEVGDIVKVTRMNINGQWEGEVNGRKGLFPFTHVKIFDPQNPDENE
inactive: [1] -0.012 | [2] -0.002 | [3] 0.014 | [4] -0.02 | [5] 0.047 | [6] 0.006 | [7] -0.069 | [8] -0.017 | [9] 0.017 | [10] 0.026 | [11] 0.035 | [12] -0.102 | [14] -0.054 | [15] -0.004 | [16] 0.042 | [17] 0.057 | [18] -0.022 | [19] 0.042 | [20] -0.008
active: [13] -1.24

CCNT1 (UniProt O60563)
Chain of UniProt O60563 (O60563 whole entry, looked up): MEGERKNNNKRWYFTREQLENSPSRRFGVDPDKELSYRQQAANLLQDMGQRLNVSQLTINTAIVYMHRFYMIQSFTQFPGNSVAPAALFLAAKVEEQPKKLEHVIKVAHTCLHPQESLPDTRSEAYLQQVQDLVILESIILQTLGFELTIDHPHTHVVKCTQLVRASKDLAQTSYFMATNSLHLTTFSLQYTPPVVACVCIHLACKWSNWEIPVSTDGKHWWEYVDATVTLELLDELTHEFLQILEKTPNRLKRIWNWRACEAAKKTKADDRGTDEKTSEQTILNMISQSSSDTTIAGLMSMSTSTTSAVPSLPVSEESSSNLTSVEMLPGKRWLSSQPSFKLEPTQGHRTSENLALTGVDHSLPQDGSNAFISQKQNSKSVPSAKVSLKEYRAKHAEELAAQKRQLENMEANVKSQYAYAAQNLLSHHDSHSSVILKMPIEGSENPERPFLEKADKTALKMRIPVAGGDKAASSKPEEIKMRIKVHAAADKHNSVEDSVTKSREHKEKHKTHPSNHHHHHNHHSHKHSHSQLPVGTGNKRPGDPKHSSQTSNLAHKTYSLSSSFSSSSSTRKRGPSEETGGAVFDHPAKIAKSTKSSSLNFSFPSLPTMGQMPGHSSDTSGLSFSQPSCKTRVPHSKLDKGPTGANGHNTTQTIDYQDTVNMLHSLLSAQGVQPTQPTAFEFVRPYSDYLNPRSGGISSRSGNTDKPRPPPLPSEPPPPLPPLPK
inactive: [1] -0.026 | [2] 0.036 | [3] -0.141 | [4] 0.047 | [5] -0.041 | [6] -0.05 | [7] -0.129 | [8] -0.084 | [9] -0.014 | [10] -0.059 | [11] -0.004 | [12] 0.001 | [14] 0.054 | [15] 0.042 | [17] 0.105 | [18] 0.213 | [19] -0.003 | [20] -0.112
active: [13] -0.603 | [16] -0.375

CDAN1 (UniProt Q8IWY9)
Chain of UniProt Q8IWY9 (Q8IWY9 whole entry, looked up): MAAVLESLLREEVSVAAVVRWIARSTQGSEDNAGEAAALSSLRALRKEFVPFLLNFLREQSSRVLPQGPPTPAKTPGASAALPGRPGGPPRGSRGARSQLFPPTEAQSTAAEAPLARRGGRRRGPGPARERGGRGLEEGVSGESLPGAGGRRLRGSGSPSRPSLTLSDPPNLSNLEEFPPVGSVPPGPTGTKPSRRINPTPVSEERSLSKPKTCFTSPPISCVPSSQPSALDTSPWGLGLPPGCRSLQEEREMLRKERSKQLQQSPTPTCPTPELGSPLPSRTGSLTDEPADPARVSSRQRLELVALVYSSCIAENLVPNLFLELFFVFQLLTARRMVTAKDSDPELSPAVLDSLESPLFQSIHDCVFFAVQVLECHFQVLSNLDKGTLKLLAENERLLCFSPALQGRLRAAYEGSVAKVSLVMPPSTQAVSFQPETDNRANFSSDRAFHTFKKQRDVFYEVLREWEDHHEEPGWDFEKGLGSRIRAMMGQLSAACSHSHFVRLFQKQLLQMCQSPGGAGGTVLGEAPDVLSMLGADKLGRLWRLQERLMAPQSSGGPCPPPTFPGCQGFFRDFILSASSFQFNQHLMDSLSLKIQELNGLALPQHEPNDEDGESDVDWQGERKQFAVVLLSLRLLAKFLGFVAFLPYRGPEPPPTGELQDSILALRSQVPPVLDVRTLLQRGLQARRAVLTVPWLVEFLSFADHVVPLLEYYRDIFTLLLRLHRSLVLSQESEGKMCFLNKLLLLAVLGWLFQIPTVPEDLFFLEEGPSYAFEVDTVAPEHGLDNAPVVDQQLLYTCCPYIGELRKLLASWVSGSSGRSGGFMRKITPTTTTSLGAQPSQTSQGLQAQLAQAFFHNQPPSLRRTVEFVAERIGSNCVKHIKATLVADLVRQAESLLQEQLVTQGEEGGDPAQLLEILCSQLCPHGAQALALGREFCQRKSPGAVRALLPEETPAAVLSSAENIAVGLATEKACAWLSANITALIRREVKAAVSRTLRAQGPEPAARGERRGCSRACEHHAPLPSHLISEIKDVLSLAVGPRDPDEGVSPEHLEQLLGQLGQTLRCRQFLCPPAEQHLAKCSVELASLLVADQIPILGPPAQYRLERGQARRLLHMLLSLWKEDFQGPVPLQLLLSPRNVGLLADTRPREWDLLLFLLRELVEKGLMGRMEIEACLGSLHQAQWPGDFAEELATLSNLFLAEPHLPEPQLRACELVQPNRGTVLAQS
inactive: [1] -0.031 | [2] 0.048 | [3] -0.171 | [4] -0.011 | [5] 0.039 | [6] 0.066 | [7] 0.019 | [8] -0.057 | [9] 0.109 | [10] 0.03 | [11] 0.057 | [12] -0.001 | [13] -0.044 | [14] -0.036 | [15] -0.168 | [16] -0.051 | [17] -0.006 | [18] 0.026 | [19] 0.009
active: [20] -0.398
